Several values for one entry are separate records, joined by “and”; a condition that tells them apart may be missing. Equal values may be shown once. The whole screen tested about 290,000 compounds, of which about 2,700 (0.93%) were called active. The full list was thinned out, with actives kept by preference. Unmarked numbers belong to inactive results.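 The calls were made as follows: active = inhibition above the screen-wide mean plus 3 SD, computed separately per campaign (cut at about 16% in these data); inactive = the rest.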

The values that follow come from PubChem BioAssay AID1789 (The Scripps Research Institute Molecular Screening Center, 2009).

The test system of the assay is Heat shock protein HSP 90 (rabbit reticulocyte lysate; luciferase refolding). Briefly: inhibitors of HSP90 chaperone activity – cell lysate, luminescence, primary screen (AID 1789).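 Also: 0% = DMSO wells and 100% = 60 µM geldanamycin wells; inhibitors lower the luminescence because luciferase stays unfolded.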 The following applies: 3 h, at 5.6 µM, stronger effect = higher value.
The term inhibition denotes the change of the read-out against control, counted positive when it falls. Take `Cc1cccc(N=C2NN=C(c3c[nH]c4ccccc34)CS2)c1`: the inhibition was 8.26%.
As for `Cc1cccc(-c2c(NC(=O)c3ccco3)oc3ccc(Cl)cc3c2=O)c1`, the figure is 3.25%; as for `O=C(Cc1ccccc1)Nc1ccc(C(=O)Nc2ccccc2C(=O)O)cc1`, 2.96%; as for `O=C(COc1cc2oc(=O)c3c(c2cc1Cl)CCC3)NCCCN1CCOCC1`, -0.69%.
On to `CCOC(=O)c1c(C)[nH]c2c1-c1ccccc1C(=O)C2=O`, for which the inhibition is -1.61%.
As for `Cc1cccc(NC(=O)Nc2ccc(OCc3ccccc3)cc2)n1`, the figure is -4.5%; as for `O=C(Nc1ccccc1)c1ccc(NC(=O)c2cccs2)cc1`, 1.79%; as for `COc1ccc(C(=O)Nc2ccccc2C(=O)N/N=C/c2ccc(O)c(OC)c2)cc1`, 89% (active).
As to `NC(=NC(=O)c1ccccc1)N1CCOCC1`, the inhibition was -2.45%.
Turning to `Cc1ccc(-c2cc(N)on2)cc1`, the inhibition is 3.55%.
As for `COc1ccc(Nc2ncnc3sc(-c4ccccc4)cc23)c(OC)c1`, the inhibition is -1.63%.
As for `COc1ccc(N2CCN(C(=O)C3CCN(C(=O)c4ccccc4Cl)CC3)CC2)cc1`, the figure is 1.46%; as for `Cn1ncc2c(NNC(=O)Cc3cccc4ccccc34)ncnc21`, 5.78%.
The same measure for `CCN(C(=O)COc1ccc(C(=O)c2ccccc2)cc1)c1ccccc1`: 2.9%; for `COc1nc(-c2ccc(Cl)cc2)ccc1-c1noc(-c2cccs2)n1`: -4.45%; for `CC(=O)c1ccc(S(=O)(=O)N(C)CCCC(=O)N(C)Cc2ccccc2F)cc1`: 0.72%.
The same measure for `Cc1ccc(NC(=O)Cn2nc(C)c3ccccc3c2=O)c(C)c1`: -0.05%.
With `Cc1cc(N2CCOCC2)nc(-c2ccc(Br)cc2)n1`, the inhibition is 7.23%.
The same measure for `O=C(O)CSc1c2c(nc3cc(C(=O)Nc4cccc(C(F)(F)F)c4)ccc13)CCCC2`: -0.05%; for `Cc1c(C(=O)N/N=C/c2ccccc2)[nH]c2c([N+](=O)[O-])cccc12`: 3.21%; for `CC(NC(=O)COc1ccccc1)C(=O)NC1=NCCS1` (stereo unspecified): -0.56%.
The same measure for `COc1ccc(-c2nc(-c3ccccc3)no2)c(OC)c1`: 44.3% (active); for `CS(=O)(=O)c1sc2nc(-c3ccccc3)cc(-c3ccccc3)c2c1N`: 0.41%; for `CC(C)CNC(=O)/C=C/C(=O)O`: 0.58% and -0.1%.
As for `CCOC(=O)c1cc(Sc2ccccc2N)cc(C(=O)OCC)n1`, the figure is 7.9%; as for `COc1ccc(CNC(=O)CCn2cccc2)cc1`, 3.81%.
As for `O=C(O)CCC(=O)Nc1ccc(OCC2CCCO2)cc1` (stereo unspecified), the inhibition was 1.1%.
For the compound `Oc1ccc2ccccc2c1N=Nc1nccs1`, the inhibition is 16.9% (active).
The same measure for `CC(=O)Nc1ccc(-c2nc3ccccc3o2)cc1`: 2.88%.
Take `O=C(CCCc1ccccc1)NCc1ccccc1`: the inhibition is -2.48%.
`CCCCNC(=S)NNC(=O)c1cc(C)on1`: the inhibition is -1.37%.
The same measure for `CCN(CCCNC(=O)c1ccc2c(c1)NC(=O)CN2C)c1cccc(C)c1`: 19.6% (active).
Regarding `COc1ccc(/C=N/Nc2nc(-c3ccc(C)cc3)c(C#N)c(=O)[nH]2)cc1`, the inhibition was -6.02%.
With `Cc1ccc(-c2cn3cc(C)ccc3n2)cc1`, the inhibition is 84.1% (active).
Take `CC(C)(C)NCc1cc(Br)ccc1OC1CCCC1`: the inhibition is -2.93%.
The same measure for `O=C(O)c1cccc(N=NN2CCCCCC2)c1`: 37.5% (active).
For `Brc1ccc2nc(N3CCCC3)sc2c1`, the inhibition is 7.29%.
The same measure for `Cc1ccc(/C=N/NC(=S)NC2CCCCC2)o1`: -0.34%; for `CCN(C(=O)c1cc([N+](=O)[O-])ccc1NCc1cccnc1)c1ccccc1`: -2.39%.
The same measure for `Cc1ccc(-n2c(SCC(=O)Nc3ncc(Cl)cc3Cl)nc3ccccc32)cc1`: 19.5% (active); for `CN1CCN(CCNC(=O)Nc2ccccc2[N+](=O)[O-])CC1`: -4.79%; for `CC(C)Nc1ccc(-n2nc3ccccc3[n+]2[O-])cc1`: 20.2% (active).
As for `COc1cc(SC)ccc1C(=O)Nc1cc(C)ccn1`, the figure is 12.1%.
On to `CC(=O)N1CCC(C(=O)OCc2ccc(Cl)cc2)(c2ccccc2)CC1`, for which the inhibition was -1.35%.
In the case of `COc1ccc2cc(S(=O)(=O)Nc3ccccn3)ccc2c1`, the inhibition is -2.45%.
The same measure for `Cc1ccc(-c2noc(CNC(=O)c3ccoc3C)n2)cc1`: 4.35%; for `Cc1ccc(S(=O)(=O)NCC(=O)N2CCOCCOCCOCCOCC2)cc1`: -3.1%.
As for `O=C(/C=C\NCC(=O)c1ccccc1)c1ccccc1`, the figure is 2.9%.
Consider `Cc1nn(Cc2ccccc2)c(Cl)c1C(=O)OC1CCOC1=O` (stereo unspecified), for which the inhibition is -0.01%.
The same measure for `CCOC(=O)c1ccccc1NS(=O)(=O)c1c(C)nc2sccn2c1=O`: -1.63%.
As for `CCCc1cc(=O)oc2c(C)c(OC(C)C(=O)NCC(O)c3ccccc3)ccc12` (stereo unspecified), the figure is -5.71%; as for `COc1cc2c(cc1OC)C(c1cccc([N+](=O)[O-])c1)=NCC2`, -2.48%; as for `CCn1cc(CN2CCC(C(=O)Nc3cccc(-c4cccc(Cl)c4)c3)CC2)cn1`, 7.07%.
`CCOc1ncccc1C(=O)OCc1cn2cc(Cl)ccc2n1`: the inhibition is -0.94%.
Consider `COc1ccc(C(=O)N[C@H](C(=O)NCc2ccccc2)C(C)C)cc1`, for which the inhibition is -4.29%.
The same measure for `Clc1ccc2nc(CSc3ccccc3)cn2c1`: 25.5% (active).
The same measure for `CCOc1ccccc1C(=O)NCCCn1ccnc1`: 2.74%.
With `c1ccc(CN2CCC(N=C3NN=C(c4ccc5c(c4)OCCO5)CS3)CC2)cc1`, the inhibition is 13.2%.
Turning to `C=CCc1cc(S(=O)(=O)c2ccc(O)c(CC=C)c2)ccc1O`, the inhibition is -0.52%.
The same measure for `COc1ccc(/C=N/Nc2nc3ccccc3c(=O)[nH]2)cc1`: 0.73%; for `CCOC(=O)C1=C(CCc2ccccc2)NC(=O)NC1c1ccc2ccccc2c1` (stereo unspecified): 2.66%.
Turning to `O=C(CCN1C(=O)C2C3CCC(C3)C2C1=O)Nc1ccc(Cl)cc1Cl` (stereo unspecified), the inhibition was -1.86%.
Turning to `Nc1nnnn1/N=C/c1cccc(Br)c1`, the inhibition was -1.72%.
The same measure for `Cc1ccc(NC(=O)C(=O)NCc2ccco2)c(C)c1`: -1.76%; for `COCCNc1ccc(-c2n[nH]c(=O)c3ccccc23)cc1[N+](=O)[O-]`: 1.55%.
The same measure for `COc1ccc(NC(=O)C/C(C)=N/NC(=O)c2cnccn2)cc1Cl`: -1.56%; for `CC(OC(=O)c1ccc2noc(-c3ccccc3)c2c1)C(N)=O` (stereo unspecified): 26.5% (active).
Take `O=C1CCC(Cc2ccccc2)N1` (stereo unspecified): the inhibition was 0.74%.
With `Cc1cc(N=Nc2ccc3ccccc3c2)ccc1O`, the inhibition was -3.33%.
As for `COc1cc2c(cc1OC)C(c1ccccc1Br)NC(=O)C2` (stereo unspecified), the figure is -0.82%.
Turning to `CCn1ccnc1CN(C)C(=O)c1ccc2nc(Cc3ccc(OC)cc3)oc2c1`, the inhibition is -0.73%.
The same measure for `O=C(Nc1cccc(Cl)c1)C1CCCN(c2cnccn2)C1` (stereo unspecified): -2.56%; for `CCOc1cc(C2/C(=C(/O)c3ccc(S(=O)(=O)N4CCCCC4)cc3)C(=O)C(=O)N2CCOC)ccc1O` (stereo unspecified): -4.72%; for `COc1ccc(-n2nnnc2-c2nc3ccccc3s2)cc1`: 19.1% (active).
In the case of `COc1cc(CNC2CCCCC2)c(Br)cc1OC1CCCC1`, the inhibition is 35.2% (active).
In the case of `COc1ccc(C)cc1NC(=O)CNCc1cccs1`, the inhibition is 9.78%.
The same measure for `CCN(CC)CCN1C(=O)C(=O)/C(=C(/O)c2ccccc2)C1c1ccccc1F` (stereo unspecified): 1.61%; for `Cc1cccc(C(=O)OC(C)CN2CCCC2)c1` (stereo unspecified): 0.74%; for `C=CCn1c(C)cc(C2=NNC(=NCC)SC2)c1C`: 44.5% (active).
As for `CN(Cc1ccccc1)C(=O)C(=O)c1cn(CC(=O)N2CCCC2)c2ccccc12`, the figure is -3.8%; as for `CCCCN(C)CCNC(=O)C1CCCN(S(=O)(=O)c2cccc3nsnc23)C1` (stereo unspecified), -6.58%.
Consider `O=C(O)c1ccc(N/N=C/c2ccc3ncccc3c2)cc1`, for which the inhibition is 16.2% (active).
The same measure for `Fc1ccccc1/C=C1\CCCC2=C1Nc1ncnn1C2c1ccccc1F` (stereo unspecified): 5.24%; for `COc1ccc(OCCCC(=O)NCCc2ccccc2)cc1`: -4.96%; for `CCCCOCCCNC(=O)c1ccccc1OCC`: 29.5% (active).
As for `O=C(O)c1ccc(N=NN2CCOCC2)cc1`, the figure is 20.6% (active); as for `COc1ccc(/C=C/c2noc(-c3ccccc3OC(C)=O)n2)cc1`, 24.5% (active).
As for `CCOc1ccc(S(=O)(=O)N2CCCC(C(=O)N3CCC(C(N)=O)CC3)C2)cc1Cl` (stereo unspecified), the figure is -3.03%; as for `Cn1c(=O)c2c(SCC(=O)NCC3CCCO3)nc(CC(C)(C)C)nc2n(C)c1=O` (stereo unspecified), -3.22%.
Consider `Cc1ccc(N/C=C/C(=O)c2ccccc2)cc1C`, for which the inhibition was -2.61%.
The same measure for `O=c1oc2ccccc2cc1-c1cn(-c2ccccc2)c(=S)[nH]1`: 65.7% (active); for `COc1ccc(-c2cc(C(=O)N3CCN(c4ccc(F)cc4)CC3)no2)cc1`: -0.04%; for `COC(=O)C1[C@H]2SC(C)(C)C(C(=O)OC)N2C(=O)N1Cc1nc2ccccc2s1` (stereo partly specified): 26.1% (active).
Consider `O=C(O)Cc1sc(-c2ccccc2)nc1-c1cccs1`, for which the inhibition was -2.42%.
As for `Brc1ccc(-c2nnc(-c3ccccc3)o2)o1`, the figure is -0.79%; as for `Cc1cc(NC(=O)c2ccccc2C)no1`, 1.41%.
